# Screens deposited in PubChem by National Center for Advancing Translational Sciences (NCATS).
# TDP1 cell CPT: growth inhibition of DT40 Tdp1-/-;hTDP1 cells with camptothecin (screen for TDP1 inhibitors). chicken DT40 Tdp1-/-;hTDP1 cells + 20 nM CPT, ATP luminescence, 48 h. Potency, µM (highest dose often 46.2 µM), hits mostly inhibitors. 12% of 420,000 active. AID 686979; further: nearly all actives have a fitted effect of over 55% in size
#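 Chicken DT40 Tdp1-/- cells complemented with human TDP1, 400 cells/well, exposed to compounds plus 20 nM camptothecin for at least 48 h at 37 C; viability read as ATP content by CellTiter-Glo luminescence.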
# TDP1 block: blocks human tyrosyl-DNA phosphodiesterase 1; Potency, µM (top dose mostly 130 µM), actives largely listed as inhibitors; recombinant TDP1, AlphaScreen DNA substrate cleavage; AID 485290; 0.28% of 350,000 active; further: nearly all actives have a fitted effect of over 40% in size
# Target sequence (Q9NUW8 whole entry, looked up): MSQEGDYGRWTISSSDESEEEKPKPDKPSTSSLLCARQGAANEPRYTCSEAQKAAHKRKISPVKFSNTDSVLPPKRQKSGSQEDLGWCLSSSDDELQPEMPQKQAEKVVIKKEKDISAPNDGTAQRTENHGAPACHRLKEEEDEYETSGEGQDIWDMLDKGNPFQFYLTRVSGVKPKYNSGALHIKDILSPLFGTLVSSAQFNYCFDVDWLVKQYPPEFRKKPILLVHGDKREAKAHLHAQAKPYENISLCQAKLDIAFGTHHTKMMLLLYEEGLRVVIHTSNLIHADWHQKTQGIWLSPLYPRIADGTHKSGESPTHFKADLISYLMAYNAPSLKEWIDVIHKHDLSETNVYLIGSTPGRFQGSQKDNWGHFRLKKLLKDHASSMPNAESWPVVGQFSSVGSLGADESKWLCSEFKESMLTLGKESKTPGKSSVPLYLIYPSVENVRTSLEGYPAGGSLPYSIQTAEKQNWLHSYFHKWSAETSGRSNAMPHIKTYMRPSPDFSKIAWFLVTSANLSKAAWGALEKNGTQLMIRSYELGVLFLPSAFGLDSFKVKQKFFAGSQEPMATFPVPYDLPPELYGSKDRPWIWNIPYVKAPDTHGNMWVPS
#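 E. coli-derived human Tdp1, 1 nM final. Cpd preinc 15 min RT; substrate 15 nM final, 5 min RT; AS bead mix 10 ug/ml final, 10 min RT. Signal loss = tyrosine-FITC cleavage. No-enzyme wells = max signal.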
# HepG2 tox: counter-screen for TGF-b inhibitors: cytotoxicity in HepG2 cells; HepG2 CAGA-GFP viability, ATP luminescence, 18 h; Potency, µM (titrated, usually from 46.1 µM), actives largely listed as cytotoxic; 0.76% of 410,000 active
#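 HepG2 CAGA-GFP cells (1000/well, DMEM with 1% FBS) received compound, then TGF-beta at 500 pg/mL final, and were incubated 18 hours at 37 degrees C. Viability was read by CellTiter-Glo luminescence. Media-only wells were set as complete cell-killing and DMSO as no toxicity.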
# TDP1 cell noCPT: qHTS for Inhibitors of human tyrosyl-DNA phosphodiesterase 1 (TDP1): qHTS in cells in absence of CPT | Potency, µM (doses to about 46.2 µM), usual class: inhibitors | DT40 Tdp1-/- hTDP1 cells, no CPT, ATP luminescence, 48 h | 15% of 420,000 active; further: nearly all actives have a fitted effect of over 55% in size
#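 Chicken DT40 Tdp1-/- cells stably complemented with human TDP1 were seeded at 400 cells/well with DMSO in place of 20 nM camptothecin. After compound pinning, cells grew at least 48 hr at 37 °C; viability read by CellTiter-Glo luminescence.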
# IL1B secr inh: inflammasome signaling inhibition, IL-1 beta readout; THP-1 LPS/ATP IL-1B secretion, AlphaLISA, 16 h; hits give low values; activity change, % at 57.5 µM; 4.7% of 360,000 active; in the data active means activity change below about -50%; inconclusive means mostly about -30% to -49%
#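 Secreted IL-1B measured by AlphaLISA bead assay after 16 h compound exposure of THP-1 cells; compounds (final up to 57.5 uM) added 1 h before LPS (250 ng/mL) and ATP (1.25 mM) stimulation; lower signal means less secretion.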
# TGFb inhibitor: inhibitors of TGF-b signaling; HepG2 CAGA-GFP TGF-b/SMAD3 reporter, GFP fluorescence, 18 h; TGF-beta stimulated, 500 pg/mL final; Potency, µM (highest dose often 46.1 µM), actives largely listed as inhibitors; 1.2% of 410,000 active; further: nearly all actives have a fitted effect of over 65% in size
#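 Smad-responsive CAGA-GFP expression was quantified in HEPG2 cells exposed to compounds and 500 pg/mL final TGF-beta for 18 h at 37 degrees C; unstimulated wells defined full inhibition.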
# A number is an active result; - = inactive; ? = inconclusive; . = no result shown; ! = not confirmed by another sample; [ ] = remark or other dose. Rows were chosen to be rich in hits. Some 19% of all compounds tested hit in one or more screens of this group. Unless noted, the call rests on the fitted dose curve; in most records, active means well fitted curve in the direction sought with a large enough effect; inconclusive means small, poorly fitted or top-dose-only effect, or another doubt; inactive means no such curve, though single readings can be large; an effect the other way counts as inactive or inconclusive.
SMILES,TDP1 cell CPT,TDP1 block,HepG2 tox,TDP1 cell noCPT,IL1B secr inh,TGFb inhibitor
COc1cccc(N2CCN(C(=O)C3CCCN(S(=O)(=O)c4ccc5c(c4)oc(=O)n5C)C3)CC2)c1 (stereo not drawn),18µM,-,-,15µM,-,-
CN(Cc1ccccc1)C(=O)Cn1c(=O)oc2cc(S(=O)(=O)NCc3ccccc3)ccc21,14.6µM,-,-,20.6µM,-,-
O=C(CN1CCCC2CCCCC21)c1ccc(I)cc1 (stereo not drawn),-,.,-,-,.,-
COc1cc(NS(=O)(=O)c2ccc3c(c2)oc(=O)n3C)cc(OC)c1OC,13µM,-,-,9.2µM,-,-
O=C(CC[N+](=O)[O-])OCC1OC(O)C(OC(=O)CC[N+](=O)[O-])[C@@H](OC(=O)CC[N+](=O)[O-])C1OC(=O)CC[N+](=O)[O-] (stereo partly drawn),?,-,.,5.8µM,.,.
CC(=O)OC1CC(OC(C)=O)[C@]2(C)C(CC(OC(C)=O)[C@]3(C)C2CC[C@@]2(C)C(c4ccoc4)C(=O)C4O[C@]432)C1(C)C (stereo partly drawn),?,-,.,?,.,.
COc1ccccc1-c1nn2c(=O)cc(CN3CCN(C(=O)Nc4ccc(C)cc4Cl)CC3)nc2s1,15µM,-,-,6.5µM,.,-
CCCNC(=O)c1cc2c(c(-c3cccc(-c4cc5ccccc5o4)c3)n1)[C@@H](CCO)N(C(=O)NC(C)C)C2,?,.,.,?,-,.
COc1ccc(CCN)cc1O,-,-,-,-,-,-
CC1C(=O)OC2O[C@]3(C)CC[C@H]4C(C)CCC1[C@]24OO3 (stereo partly drawn),7.31µM,-,.,1.16µM,.,.
Cc1ccc2c(c1)P(=O)(O)c1cc(C)ccc1O2,-,.,-,-,-,-
CC1(C)C(C(Cl)Cl)C2(Cl)C(Cl)C(Cl)C1(Cl)C2(Cl)Cl (stereo not drawn),?,-,.,-,.,.
C=CCSC1=N/C(=C\c2cc(OC)c3c(c2)OCO3)C(=O)S1,-,-,-,-,-,?
COc1ccc(CN2CCN(C(=O)Cn3c(=O)oc4cc(Cl)ccc43)CC2)c(OC)c1OC,10.3µM,.,-,?,-,?
Cc1ccc(-c2c(C)n3c4c(=O)n(C)c(=O)n(C)c4nc3n2CCO)cc1,0.26µM,-,-,0.18µM,.,-
COC(=O)[C@H]1[C@@H](OC(=O)c2ccccc2)C[C@@H]2CC[C@H]1N2C,?,.,.,-,.,.
O=C(O)C1C2CCC(O2)C1C(=O)Nc1cccc(Br)c1 (stereo not drawn),-,.,-,-,-,-
Cn1c(=O)c2c(nc(SCc3ccccc3)n2Cc2ccc(Cl)cc2)n(C)c1=O,?,-,-,?,?,-
N#CC(Cl)Cl,.,-,.,.,.,.
CC(=O)c1cccc(NC(=O)C2CCN(S(=O)(=O)c3ccc4c(c3)oc(=O)n4C)CC2)c1,-,-,-,?,.,-
Cc1c(C(=O)Nc2ccccc2Cl)oc2ccc(S(=O)(=O)N3CCCCC3)cc12,20.6µM,-,-,16.4µM,.,-
COc1cc2c(c(OC)c1O)-c1ccc(OC)c(=O)cc1C(NC(=O)C(F)(F)F)CC2 (stereo not drawn),0.103µM,.,-,0.164µM,-,?
O=[N+]([O-])c1nccn1CO[C@@H](CO)[C@H](O)CO,?,.,.,-,.,.
CC/C=C\C/C=C\C/C=C\C/C=C\C/C=C\CCCC(=O)NCCc1ccc(O)c(O)c1,.,-,.,.,.,.
C[C@H](CCC(=O)O)C[C@H](C)C[C@H](C)C(=O)/C=C(\O)[C@H](C)C[C@H](C)C/C=C/[C@@H](C)[C@@H](O)[C@@H](C)[C@@H](O)C[C@@H]1CC[C@@](C)(C2CC[C@@](C)([C@@H](C)O)O2)O1 (stereo partly drawn),.,-,.,.,.,.
SMILES,TDP1 cell CPT,TDP1 block,HepG2 tox,TDP1 cell noCPT,IL1B secr inh,TGFb inhibitor
Cc1nc2cc(-c3cccc(F)c3)nn2c(C)c1CCC(=O)N1CCC2(CC1)OCCO2,16.4µM,-,-,?,-,-
CC(=O)C1C(N2CC2)CC2C3CC=C4CC(O)CCC4(C)C3CCC21C (stereo not drawn),1.8µM,.,-,5.8µM,-51,-
COc1ccccc1CN1CCN(C(=O)COc2ccccc2)CC1,-,-,-,-,-,-
Cc1ccccc1C(=O)Nc1sc2c(c1C(=O)O)CCC(C(C)(C)C)C2 (stereo not drawn),10.3µM,.,-,4.61µM,.,-
CCc1ccc(NC(=O)c2ccc(F)c(S(=O)(=O)N3CCC4(CC3)OCCO4)c2)cc1,?,-,-,21µM,.,?
CCc1nnc(NC(=O)CCc2nc(C3=CCN(C)CC3)no2)s1,-,-,-,-,-53.8,-
COc1cc2c(c(OC)c1OC)-c1ccc(OC)c(=O)cc1[C@@H](NC(C)=O)CC2,0.0164µM,-,-,0.188µM!,-,?
C[C@@H]1CC[C@H]2[C@@H](C)C(=O)O[C@@H]3OC4(C)CC[C@@H]1C32OO4 (stereo partly drawn),.,-,.,.,.,.
COc1ccc(NC(=O)CCc2nc(C3=CCN(Cc4cccc(Cl)c4)CC3)no2)cc1OC,16µM,-,-,12µM,.,-
C/C(=N\Nc1cccc2ccccc12)c1c(O)n(Cc2ccccc2)c(=O)[nH]c1=O,16.4µM,-,-,20.6µM,-,-
COc1ccc(-c2nn3c(=O)cc(CN4CCN(S(=O)(=O)c5ccc(C)cc5)CC4)nc3s2)cc1,21µM,-,-,16µM,.,-
COc1cccc(CC(=O)N2CCN(Cc3cccc(Cl)c3)CC2)c1,-,.,-,?,-,-
Cc1oc(-c2ccc(Cl)cc2)nc1CN1C(=O)CN=C(c2ccccc2)c2ccccc21,?,-,-,15µM,.,20µM
CC(C)C[C@H](CN)CC(=O)O,-,.,.,-,.,.
C[C@]12CC[C@H](O)CC1=CCC1C2CC[C@]2(C)C(=O)[C@H](Br)CC12 (stereo partly drawn),?,-,-,?,-106,?
CN1CC[C@@]2(CCCN(C(=O)Oc3ccccc3)C2)C1,-,.,.,-,.,.
COc1ccc(-n2nc(C(F)(F)F)cc2-c2ccc(Cl)cc2)cc1,.,-,.,.,.,.
CCCCn1c(O)c(/C=C2/C=CC=N2)c(=O)[nH]c1=O,18µM,-,-,4.1µM,-,-
COc1ccc(OC)c(CNC(=O)CCS(=O)(=O)c2ccc3c(c2)oc(=O)n3C)c1,-,-,-,-,-,?
